Assay [1] is described as follows: Nuclear factor erythroid 2-related factor 2/antioxidant responsive element (Nrf2/ARE) small molecule agonists: qHTS cell viability counter screen in human keratinocytes (AID 1919968; active means well fitted curve in the direction sought with a large enough effect in the repeat runs; an effect the other way counts as inactive or inconclusive; further: nearly all actives have a fitted effect of over 55% in size; further: potency means the concentration at half of the fitted maximal effect). The essentials: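 Cells of the KeratinoSens line were plated at 1,500 per well and left for 5 h before compound transfer from DMSO stocks. After a 23 h incubation (37 C, 5% CO2), CellTiter-Fluor was added. Signal was taken as fluorescence intensity 1 h later.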
(In general: Quantitative high-throughput screening tests each substance at several concentrations.)

Assay [2] addresses Gonadotropin-releasing hormone receptor (Homo sapiens) (UniProt P30968). Kind of assay: Human gonadotropin-releasing hormone receptor (GnRHR) small molecule agonists, calcium flux assay in GnRHR-HEK293 cells (AID 1920063). Further: nearly all actives have a fitted effect of over 35% in size. The method in brief:
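Compounds dissolved in DMSO are pin-transferred onto dye-loaded GnRHR-HEK293 cells, which were seeded 18 h before at 37 C/5% CO2. Calcium signal is read as fluorescence intensity at 1 s intervals for 3 min.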
For orientation: Calcium flux is commonly read through the fluorescence of an indicator in the cells.

Assay [3] addresses KiSS-1 receptor (Homo sapiens) (UniProt Q969F8). Kind of assay: Human kisspeptin (KISS1R) small molecule agonists, calcium flux assay in KISS1R-HEK293 cells (AID 1920064; active means well fitted curve in the direction sought with a large enough effect in the repeat runs; an effect the other way counts as inactive or inconclusive). The essentials:
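Cell line: HEK293, stable human KISS1R. Dye loading 1 h at 37 C after 18 h culture. Read: kinetic fluorescence, 480/540 nm, 3 min at 1 s intervals.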

Assay [4] can be described thus: G protein-coupled receptor (GPCR) small molecule agonists, calcium flux assay: HEK293 wild type cell line counter screen (AID 1920065). Further: potency means the concentration at half of the fitted maximal effect. The method in brief: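 Tox21 10K compounds, 15 concentrations each in triplicate, pin-transferred in DMSO onto dye-loaded cells; kinetic read at 480/540 nm for 3 min, 1 s intervals.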
Assay [5] is described as follows: p53 small molecule agonists, cell-based qHTS assay with human liver microsomes (AID 1963577).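 Further: p53 response element beta-lactamase reporter cells with liver microsomes plus NADPH.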 The essentials:
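In this qHTS, p53 response-element beta-lactamase cells receive test compound together with a microsome/NADPH activating system (0.5 mg/mL final each) and are incubated 16 h at 37 C before LiveBLAzer fluorescence detection.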

Assay [6] in a line: p53 small molecule agonists, cell-based qHTS assay with rat liver microsomes (AID 1963578). The method in brief:
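Agonist mode in p53RE-bla reporter cells, with compounds co-incubated 16 h at 37 C alongside 0.5 mg/mL rat liver microsomes and 0.5 mg/mL NADPH (final), followed by a 2 h LiveBLAzer detection step.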

A short description of assay [7]: p53 small molecule agonists, cell-based qHTS assay with human liver microsomes: qHTS cell viability counter screen (AID 1963579). Further: nearly all actives have a fitted effect of over 45% in size. Further: potency means the concentration at half of the fitted maximal effect. The method in brief:
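Metabolically activated exposure: compounds, human liver microsomes and NADPH (0.5 mg/mL final apiece) were added to p53RE-bla cells seeded 5 h earlier, left 16 h at 37 C, and then assessed for viability by CellTiter-Glo luminescence.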

Assay [8] can be described thus: p53 small molecule agonists, cell-based qHTS assay with rat liver microsomes: qHTS cell viability counter screen (AID 1963580). Further: nearly all actives have a fitted effect of over 45% in size. The method in brief: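 Luminescent ATP readout (CellTiter-Glo, 30 min at room temperature) reports viability of p53RE-bla HCT-116 cells after 16 h at 37 C with test compounds under metabolic activation by rat liver microsomes and NADPH at 0.5 mg/mL final each.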

The nature of assay [9]: p53 small molecule agonists, cell-based qHTS assay: qHTS cell viability counter screen (AID 1963581). Further: nearly all actives have a fitted effect of over 45% in size. The essentials: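 ATP content measured by luminescence in HCT-116 p53RE-bla cells treated 16 h at 37 C, same wells as the reporter screen.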
A short description of assay [10]: p53 small molecule agonists, cell-based qHTS assay (AID 1963582; active means well fitted activation curve with a large enough effect in the signal ratio in the repeat runs, not every such curve was filed as active; the % refers to the signal ratio). The method in brief:
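16 h compound exposure (37 C) of p53 response element–bla cells, preceded by 5 h recovery at 37 C/5% CO2; read-out via LiveBLAzer B/G FRET substrate, 2 h RT, fluorescence intensity.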

Assay [11] has as its target 5-hydroxytryptamine receptor 2A (Homo sapiens) (UniProt P28223). Kind of assay: 5-hydroxytryptamine receptor 2A (HTR2A) small molecule antagonists, cell-based qHTS assay (AID 1963586). Further: nearly all actives have a fitted effect of over 45% in size. The method in brief:
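CHO cells stably expressing human HTR2A were plated for 18 h at 37 C, then loaded with calcium dye for 1 h. Compounds were preincubated 5 min at room temperature before DOI (4 nM solution) was added. Kinetic fluorescence was read for 3 min.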

Assay [12] has the same target. Kind of assay: 5-hydroxytryptamine receptor 2A (HTR2A) small molecule agonists, cell-based qHTS assay (AID 1963587). Further: nearly all actives have a fitted effect of over 30% in size. The method in brief:
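HTR2A-CHO cells, plated 18 h at 37 C/5% CO2, dye-loaded 1 h at 37 C; compounds in DMSO added by pin tool (agonist mode). Intracellular calcium flux read as kinetic fluorescence on FDSS over 2 min at 1 s intervals.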

For assay [13], the target named is Muscarinic acetylcholine receptor M1 (Homo sapiens) (UniProt P11229). Kind of assay: Cholinergic receptor muscarinic 1 (CHRM1) small molecule antagonists, cell-based qHTS assay (AID 1963588). Further: nearly all actives have a fitted effect of over 40% in size. The essentials:
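Compounds were tested at 15 concentrations in three independent runs. Dye-loaded CHRM1-CHO cells were exposed 5 min at room temperature before stimulation by acetylcholine added at 50nM. Intracellular calcium was read kinetically on FDSS for 3 min.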

For assay [14] the target is unchanged. Kind of assay: Cholinergic receptor muscarinic 1 (CHRM1) small molecule agonists, cell-based qHTS assay (AID 1963589). Further: nearly all actives have a fitted effect of over 35% in size. The essentials: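 Homogeneous fluorescence calcium flux, agonist mode. Human M1-expressing CHO cells; compound dosed at 15 concentrations, three independent runs; signal sampled every 1 sec.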
A short description of assay [15]: cAMP Responsive Elements (CRE) small molecule agonists, cell-based qHTS assay (AID 1963590). The method in brief: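 HEK 293T cells stably bearing CRE-bla were plated at 2,000 cells per well and rested 18 h. Compounds, positive controls or DMSO were added for 3 h at 37 C. LiveBLAzer B/G substrate was then loaded for 2 h at room temperature.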
A short description of assay [16]: cAMP Responsive Elements (CRE) small molecule antagonists, cell-based qHTS assay (AID 1963591; active means well fitted inhibition curve with a large enough effect in the signal ratio in the repeat runs, not every such curve was filed as active; the % refers to the signal ratio). The essentials:
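First, CRE-bla HEK293T cells settled 18 h at 37 C. Next, compound and 0.25 uM final NKH477 were applied for 3 h. Last, LiveBLAzer B/G substrate was loaded for 2 h at room temperature.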

Assay [17] concerns the target Beta-2 adrenergic receptor (Homo sapiens) (UniProt P07550). Kind of assay: Adrenergic beta2 receptor (ADRB2) small molecule antagonists, cell-based qHTS assay (AID 1963592). Further: series mostly up to about 92 µM; nearly all actives have a fitted effect of over 50% in size. The method in brief:
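Assay format: CHO-ADRB2 cells, 18-20hr seeding at 37C/5% CO2, then compound plus 1nM isoproterenol agonist mix for 0.5hr RT. Homogeneous time-resolved fluorescence cAMP detection after 1hr, expressed as 665/615 nm ratio.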

For assay [18], the target named is D(2) dopamine receptor (Homo sapiens) (UniProt P14416). Kind of assay: Dopamine D2 receptor (DRD2) small molecule agonists, cell-based qHTS assay (AID 1963594). Further: nearly all actives have a fitted effect of over 35% in size. The method in brief:
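HEK293 cells stably expressing DRD2 were cultured 24 h at 37 C, then given Ro20-1724 (0.1 mM final) and compounds for 10 min at room temperature. NKH477 (200nM) was then added for 30 min. cAMP was read by HTRF.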

Assay [19] shares this target. Kind of assay: Dopamine D2 receptor (DRD2) small molecule antagonists, cell-based qHTS assay (AID 1963595; active means well fitted inhibition curve with a large enough effect in the signal ratio in the repeat runs, with a control signal flat; the % refers to the signal ratio). The essentials: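 Antagonist mode in DRD2-HEK293 cells: after compound addition with 0.1 mM Ro20-1724, cells received quinpirole (12 nM) and NKH477 (200 nM) for 30 min at room temperature; HTRF cAMP read after 1 h detection.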
Assay [20] can be described thus: Nuclear factor erythroid 2-related factor 2/antioxidant responsive element (Nrf2/ARE) small molecule agonists: luciferase reporter gene qHTS assay in human keratinocytes (AID 1919969). Further: potency means the concentration at half of the fitted maximal effect; nearly all actives have a fitted effect of over 35% in size.

A number with no mark means an inactive call. Records with an inconclusive call do not appear. Calls of active or inactive are those of the source. Unless noted, the call rests on the fitted dose curve.

KiSS-1 receptor (Homo sapiens), sequence (Q969F8 whole entry, looked up): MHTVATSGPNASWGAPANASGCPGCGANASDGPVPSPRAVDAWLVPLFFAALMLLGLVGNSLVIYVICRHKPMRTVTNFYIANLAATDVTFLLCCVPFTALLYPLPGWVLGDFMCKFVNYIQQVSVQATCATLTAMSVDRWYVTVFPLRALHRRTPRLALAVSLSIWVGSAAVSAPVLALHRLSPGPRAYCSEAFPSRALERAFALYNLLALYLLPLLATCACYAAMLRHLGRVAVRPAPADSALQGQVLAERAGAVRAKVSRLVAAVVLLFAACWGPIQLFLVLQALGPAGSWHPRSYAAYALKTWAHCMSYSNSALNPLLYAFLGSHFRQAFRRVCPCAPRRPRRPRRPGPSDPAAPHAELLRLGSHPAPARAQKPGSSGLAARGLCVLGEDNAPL
Muscarinic acetylcholine receptor M1 (Homo sapiens), sequence (P11229 whole entry, looked up): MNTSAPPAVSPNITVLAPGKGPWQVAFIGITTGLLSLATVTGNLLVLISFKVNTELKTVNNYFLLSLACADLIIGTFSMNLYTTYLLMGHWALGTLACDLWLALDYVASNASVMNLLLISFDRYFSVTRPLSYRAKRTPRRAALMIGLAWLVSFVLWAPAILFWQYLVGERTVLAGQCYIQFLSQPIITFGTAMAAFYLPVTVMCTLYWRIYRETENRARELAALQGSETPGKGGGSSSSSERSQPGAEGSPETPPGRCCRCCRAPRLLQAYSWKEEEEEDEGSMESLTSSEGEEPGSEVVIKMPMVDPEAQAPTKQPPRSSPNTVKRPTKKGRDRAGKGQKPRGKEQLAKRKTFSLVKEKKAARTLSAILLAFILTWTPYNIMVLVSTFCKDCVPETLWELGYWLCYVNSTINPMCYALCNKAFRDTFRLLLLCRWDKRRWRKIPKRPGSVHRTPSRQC
5-hydroxytryptamine receptor 2A (Homo sapiens), sequence (P28223 whole entry, looked up): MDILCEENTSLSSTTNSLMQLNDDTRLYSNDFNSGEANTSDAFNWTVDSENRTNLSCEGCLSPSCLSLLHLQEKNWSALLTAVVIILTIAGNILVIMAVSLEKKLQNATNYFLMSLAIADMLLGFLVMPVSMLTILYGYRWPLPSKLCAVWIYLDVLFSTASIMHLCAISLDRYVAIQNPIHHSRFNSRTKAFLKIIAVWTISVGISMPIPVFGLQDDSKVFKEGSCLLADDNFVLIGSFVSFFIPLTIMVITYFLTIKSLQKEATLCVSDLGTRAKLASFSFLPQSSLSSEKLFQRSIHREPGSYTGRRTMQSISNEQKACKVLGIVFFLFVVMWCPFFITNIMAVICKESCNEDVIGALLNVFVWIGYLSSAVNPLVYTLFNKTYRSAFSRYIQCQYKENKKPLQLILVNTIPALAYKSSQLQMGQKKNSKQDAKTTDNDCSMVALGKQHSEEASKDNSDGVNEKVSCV
Beta-2 adrenergic receptor (Homo sapiens), sequence (P07550 whole entry, looked up): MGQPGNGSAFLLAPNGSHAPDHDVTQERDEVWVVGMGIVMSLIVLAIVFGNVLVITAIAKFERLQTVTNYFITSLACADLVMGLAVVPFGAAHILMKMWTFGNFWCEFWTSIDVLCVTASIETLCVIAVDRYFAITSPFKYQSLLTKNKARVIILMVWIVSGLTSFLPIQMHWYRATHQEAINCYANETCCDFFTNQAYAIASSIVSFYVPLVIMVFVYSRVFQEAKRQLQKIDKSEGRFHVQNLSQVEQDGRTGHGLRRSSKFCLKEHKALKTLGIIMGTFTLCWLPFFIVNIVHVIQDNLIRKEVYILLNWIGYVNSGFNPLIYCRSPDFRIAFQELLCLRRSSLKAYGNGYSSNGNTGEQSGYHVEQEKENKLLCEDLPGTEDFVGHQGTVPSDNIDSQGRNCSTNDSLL
Gonadotropin-releasing hormone receptor (Homo sapiens), sequence (P30968 whole entry, looked up): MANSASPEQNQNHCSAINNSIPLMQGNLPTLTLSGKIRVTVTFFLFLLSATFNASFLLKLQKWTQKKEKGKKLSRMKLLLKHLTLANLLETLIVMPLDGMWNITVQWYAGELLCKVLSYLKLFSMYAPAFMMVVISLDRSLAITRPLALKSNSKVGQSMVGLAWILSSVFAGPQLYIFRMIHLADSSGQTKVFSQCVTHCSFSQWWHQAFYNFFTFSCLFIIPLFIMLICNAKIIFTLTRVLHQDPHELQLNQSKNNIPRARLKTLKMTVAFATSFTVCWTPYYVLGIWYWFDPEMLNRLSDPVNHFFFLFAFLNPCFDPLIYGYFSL
D(2) dopamine receptor (Homo sapiens), sequence (P14416 whole entry, looked up): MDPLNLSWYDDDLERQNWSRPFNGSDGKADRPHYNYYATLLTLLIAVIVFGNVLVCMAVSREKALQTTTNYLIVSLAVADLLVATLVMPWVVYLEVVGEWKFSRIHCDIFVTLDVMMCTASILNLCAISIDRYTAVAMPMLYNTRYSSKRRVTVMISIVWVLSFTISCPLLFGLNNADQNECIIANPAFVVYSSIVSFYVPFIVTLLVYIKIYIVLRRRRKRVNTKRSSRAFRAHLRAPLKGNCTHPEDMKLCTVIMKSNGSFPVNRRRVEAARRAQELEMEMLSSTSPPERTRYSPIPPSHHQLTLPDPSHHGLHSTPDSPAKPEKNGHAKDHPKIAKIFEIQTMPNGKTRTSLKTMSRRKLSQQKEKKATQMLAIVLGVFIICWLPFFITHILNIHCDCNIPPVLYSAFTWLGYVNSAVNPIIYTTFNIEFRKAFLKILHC

For `CC1(C)CON(Cc2ccccc2Cl)C1=O`, the Potency result in assay [1], in assay [2], in assay [3], in assay [4], in [5] and in assay [6] was “inactive” in each case. For the same compound, the Potency result in [7], in assay [8], in assay [9], in assay [10], in assay [11] and in assay [12] was “inactive” throughout. For the same compound, the Potency entry in assay [13], in [14], in [15], in [16], in assay [17] and in assay [18] was “inactive” in each case. Moreover, the Potency entry in assay [19] was “inactive”.

As to `CCCCCCCCP(=O)(O)O`, the Potency entry in assay [1], in assay [2], in assay [3], in [4], in assay [5] and in [6] was “inactive” each time. Further, the Potency result in [7], in [8], in [9], in [11], in [12] and in [13] was “inactive” each time. Also, the Potency result in assay [14], in assay [15], in assay [16], in [17], in [18] and in [19] was “inactive” each time.

Take `N#CC(C#N)=NNc1cccc(Cl)c1`: the Potency in [1] was 8.63 µM (active); in [20], 7.7 µM (active); in assay [4], 2.45 µM (active); in assay [7], 5.13 µM (active). In addition, the Potency result in assay [5], in assay [10], in assay [11], in assay [12], in assay [13] and in assay [14] was “inactive” each time. In addition, the Potency entry in [17], in [18] and in assay [19] was “inactive” each time.

Regarding `FC(F)(F)c1cccc(C2=CCN(CCc3ccc4ccccc4c3)CC2)c1`, the Potency entry in [1], in assay [2], in assay [3], in assay [4], in [5] and in assay [6] was “inactive” in each case. Moreover, the Potency result in assay [7], in [8], in assay [9], in [11], in assay [12] and in assay [13] was “inactive” each time. Besides, the Potency entry in assay [14], in [15], in assay [17] and in [18] was “inactive” each time.

Turning to `Cc1cccc(Cc2cnc[nH]2)c1C`, the Potency entry in [1], in assay [2], in assay [3], in assay [4], in [5] and in assay [6] was “inactive” in each case. The Potency result in assay [7], in assay [8], in assay [9], in assay [11], in [12] and in assay [13] was “inactive” each time. Besides, the Potency result in assay [14], in assay [15], in assay [17], in assay [18] and in assay [19] was “inactive” in each case.

On to `CC(C)COP(=O)(OCC(C)C)OCC(C)C`, for which the Potency result in assay [1], in assay [2], in assay [3], in [4], in assay [5] and in [6] was “inactive” each time. The Potency entry in assay [7], in assay [8], in assay [9], in assay [10], in [11] and in assay [12] was “inactive” each time. In addition, the Potency result in [13], in assay [14], in assay [15], in assay [16], in assay [17] and in assay [18] was “inactive” throughout. In assay [19], the Potency result is “inactive”.

`CN`: the Potency entry in [1], in [2], in assay [3], in assay [4], in [5] and in assay [6] was “inactive” throughout. Moreover, the Potency entry in [7], in [8], in assay [9], in [10], in assay [11] and in [12] was “inactive” each time. Moreover, the Potency result in assay [14], in assay [15], in [16], in assay [17], in [18] and in assay [19] was “inactive” each time.

These data come from PubChem BioAssay (Tox21).
